Source: the supplement of paper PMC11417369
± gives the standard deviation of the averaged measurements. In all, about 25,000 sequences were measured (“ln(normalized median fluorescence intensity)”: median about 8.9, highest 2% from about 10 on). Many of the other results were omitted from the sample, so the highest values are more common in it than they were.

test system: PfAP2-LT AP2 domain (GST-tagged); experiment: gcPBM binding intensity (ln(normalized median fluorescence intensity)); higher = stronger DNA binding
In short: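 The binding buffer was 1× PBS containing 1% milk, 0.2 mg/ml BSA, 0.5% salmon testes DNA and 0.03% Triton X-100. In it, GST-tagged P. falciparum DNA-binding domains expressed in E. coli were applied for 1 h to an Agilent 4 × 180k array of primer-extended double-stranded 36-bp intergenic genomic probes plus negative controls. Binding intensity, read with Alexa488 anti-GST antibody and a 488 nm scan, is the highest Masliner-normalised natural-log median intensity across replicate spots of either probe orientation.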

| Sequence | gcPBM binding intensity (ln) |
| --- | --- |
| ATATATATATTTTTATGAGGCATAAGTAATATTTTT [TGCATGCA_negctrl_site317] | 8.53 ± 0.4 |
| AAAACATACATATATACACACATATATATATATATA [CACACA_site1852] | 9.97 ± 0.53 |
| ATTTTAGATGAAAAAGCACACAACATATATATATAT [CACACA_site2295] | 9.44 ± 0.38 |
| AAGGATATAACATACACACACACACGGATATAAATA [CACACA_site7867] | 10.2 ± 0.37 |
| CACCATGATACATACACACAGACATATACGCATTCA [CACACA_site1008] | 9.46 ± 0.18 |
| GTATATTGTACCATCACACATGTAAAACATAGATGT [CACACA_site5359] | 8.94 ± 0.43 |
| ATATGTTAAATTATTCGTACGTAAAAAAAAATGGAT [XGTACX_site3465] | 8.81 ± 0.37 |
| AAACATAAGAAACACACACACATATATATATATATA [CACACA_site3642] | 10.32 ± 0.064 |
| GGTATACACAAGTATACACACATATAAATATAAATA [CACACA_site7511] | 9.16 ± 0.49 |
| AAAAAAAAAAAAAAAACACACACATATATATAATAT [CACACA_site9038] | 9.3 ± 0.41 |
| CTGAGGAAGCTAATTACACACATGCATATTTTTTTT [CACACA_site2177] | 9.08 ± 0.28 |
| AAACAAAAAATATATACACACTAAACATAAAAAAAA [CACACA_site4185] | 9.02 ± 0.46 |
| ATTATGGATACATAAACACACATATATATAAAAAAA [CACACA_site4303] | 9.04 ± 0.43 |
| CACGCGCACGAACACACACACACACGCATATAAATA [CACACA_site7103] | 9.86 ± 0.33 |
| TATATATATGGACACACACACACATATATATATATA [CACACA_site6121] | 10.3 ± 0.23 |
| GTATAATATGAACACACACACACACGCAAAAAAAAA [CACACA_site7036] | 10.19 ± 0.064 |
| AAAAAAAAAAAATACACACAAACACAAATTAAATAA [CACACA_site3809] | 9.32 ± 0.32 |
| AACTGCAAAAAAAGACGTACAAATTATTAATTGCAA [XGTACX_site8929] | 8.88 ± 0.54 |
| AATAAATATAAATAAATAAATATATATATATATTTG [CACACA_negctrl_site1486] | 8.56 ± 0.4 |
| ATGCAATTATATAGTAGTACAAATTTATAAATATAC [XGTACX_site4869] | 8.94 ± 0.37 |
| AAAATTTTGGAACGTGCACACATATGTAATATATAT [CACACA_site9004] | 9.32 ± 0.37 |
| AAAAAAAAAAAAAAAAAAAAAAAAAAATATATATAT [CACACA_negctrl_site271] | 8.74 ± 0.28 |
| TATTCCCCCAAACACACACACACACCCACATACCAC [CACACA_site2304] | 10.5 ± 0.13 |

| Sequence | gcPBM binding intensity (ln) |
| --- | --- |
| ATTAATTATATATATACACACACATACACCCAAATA [CACACA_site9126] | 9.66 ± 0.23 |
| ACATATTATATATGTGTGCACATATATATATATTTA [GTGCAC_site9591] | 9.7 ± 0.33 |
| ATTGTTTTGTAATATGAAAAAATTGTGTAATGTGTC [CACACA_negctrl_site1510] | 8.72 ± 0.4 |
| CACATACAGACATACACACACATATATATTAATATA [CACACA_site546] | 9.56 ± 0.41 |
| AAAAAAAAAAAAGAAACACACATATATATATATATA [CACACA_site140] | 9.9 ± 0.071 |
| TTTACATTAAATCACGCACACAAAAAAAAAAAAAAA [CACACA_site2418] | 8.94 ± 0.37 |
| CATTAAACCGTGGGAGCACACACACCCACCCACCCA [CACACA_site8000] | 9.57 ± 0.2 |
| ATACGACAAATATAAAGTACAAGCTTGGTTTTTATA [XGTACX_site8103] | 8.88 ± 0.59 |
| ATCTCTATGATATATACACACAAATATACAAAAAAA [CACACA_site6605] | 8.96 ± 0.45 |
| AAAACACAAAAAAAATGTACACATATATATATATAT [XGTACX_site8509] | 9.84 ± 0.12 |
| TTTAAATATTTTATAGCATGCTACCAATATGTATAT [TGCATGCA_site291] | 8.83 ± 0.52 |
| CCAACATGCCCACGCACACACAAAAAAAGCATGCAT [CACACA_site4217] | 9.51 ± 0.4 |
| AACAAATACAGACACACACACACACCCAAAAAAAAA [CACACA_site515] | 10.2 ± 0.26 |
| AAAAAAAAAAAAAAAGCACACATCATATTTTAATTC [CACACA_site9109] | 8.87 ± 0.28 |
| AATGTATATAATATTAATATGTAAATATATAATCAA [CACACA_negctrl_site1683] | 8.72 ± 0.39 |
| ATAATTAAAATGCTCACACACATAAAAAAAAATTAA [CACACA_site2149] | 8.94 ± 0.46 |
| AACCACATACATATAACACACATATACAATATATAT [CACACA_site8607] | 9.29 ± 0.39 |
| ATACAAATTGTTTAAAGTACAAATTACACCTCTTAA [XGTACX_site6888] | 8.62 ± 0.44 |
| AATACACGCAAACACACACACACACCCACATATATA [CACACA_site638] | 10.3 ± 0.14 |
| CATAAAAATGAACATACACACATATATATATATATA [CACACA_site2498] | 9.8 ± 0.17 |
| AATAAAATATAATAATTAATATATATATATATATAA [GTGCAC_negctrl_site457] | 8.65 ± 0.45 |
| TGTACAAATATGTACACACACACATATATATATATA [CACACA_site584] | 9.88 ± 0.085 |
| TATATATATATTTATACACACACATATATTTATATA [CACACA_site8054] | 9.13 ± 0.29 |

| Sequence | gcPBM binding intensity (ln) |
| --- | --- |
| TAATACTTAATGAACACATGCACATATACATAGTAT [TGCATGCA_site496] | 8.82 ± 0.47 |
| AACATATACACGAACACACACACATATAAATAAATA [CACACA_site6380] | 9.87 ± 0.23 |
| CACAAAAAGAAACACACACACATATATATATATATA [CACACA_site999] | 10 ± 0.37 |
| AATAAAGCAATAAATACACACATATATATATATATA [CACACA_site2934] | 9.955 ± 0.0071 |
| CATATATAAATATATACACACATACATACATACATA [CACACA_site5988] | 9.36 ± 0.4 |
| AAGAGAAATGGGCACACACACACATATTATAGATAT [CACACA_site6828] | 9.8 ± 0.21 |
| AAAAAACAGACATACACACACACACCCATATATATA [CACACA_site3392] | 10.4 ± 0.21 |
| AAAAAAAATAGACACACACACATACACATAAATATA [CACACA_site7742] | 9.82 ± 0.38 |
| ATATATATATATATATGTACATATGTCAACTGTCTA [XGTACX_site8636] | 10.1 ± 0.43 |
| AAAAAAAAAAAATGTGCACACGCGTACACCCAAAAA [CACACA_site8614] | 9.03 ± 0.4 |
| TTATATTATATATATATTATATATATGTATGCATAA [TGCATGCA_negctrl_site481] | 8.72 ± 0.2 |
| ATGAAAAAAAATAAAAAATATATATATATATATATA [CACACA_negctrl_site236] | 9.4 ± 0.4 |
| ATATAATAGTATATATGTACATATATTTAAATACTA [XGTACX_site1135] | 8.82 ± 0.4 |
| TAAATATAAACACAAACACACACATATATATATATA [CACACA_site7978] | 10.04 ± 0.035 |
| AGAAAGAAAGAATACACACACACATATATATATATC [CACACA_site3744] | 9.95 ± 0.3 |
| CCCACAGACGGACACACACACACACCGACACATATA [CACACA_site4356] | 10 ± 0.26 |
| TAAACATACATATACACACACACACCCACACCCACA [CACACA_site492] | 10.3 ± 0.18 |
| AAAAAAATTAATATGTCAGCACATATATACATACAT [GTGCAC_negctrl_site110] | 8.88 ± 0.41 |
| TTCTTTTTTCAACACACACACACAAGAAAATATATA [CACACA_site9019] | 9.51 ± 0.16 |
| AAAAAATAAATAAATAGTACTTTAAAAGAAAAAAAA [XGTACX_site5051] | 8.55 ± 0.51 |
| GCATACATCAAGCACACACACACACGCACACGCACA [CACACA_site6311] | 10.2 ± 0.19 |
| ATAATATATATATAAACACACAAAAAAAATTATATA [CACACA_site1534] | 8.96 ± 0.42 |
| TTCAAAATAAAAAATTCACACACATATATATATATA [CACACA_site8653] | 9.44 ± 0.17 |

| Sequence | gcPBM binding intensity (ln) |
| --- | --- |
| TATAATGGTTCTGGTGTGCACCATGACAGAATCAAG | 8.82 ± 0.38 |
| AAAAAAAAGAAAAAAACACACAATGGAAAAAATGTA [CACACA_site3675] | 8.93 ± 0.59 |
| TATAATGATGATGATAGTACGTATGAGTAAGAAAAA [XGTACX_site31] | 8.99 ± 0.54 |
| CGTGGGAGCAGACACACACACACACCCATATATATA [CACACA_site334] | 9.99 ± 0.5 |
| GTAATACCCAAACACACACACATACCCATATATATA [CACACA_site5510] | 10.1 ± 0.29 |
| AAATAACACATATATACACACATATAACTATAATAT [CACACA_site7298] | 9.29 ± 0.4 |
| GGAAAAACCATTCGCACACACACATAATATATAATA [CACACA_site1424] | 9.71 ± 0.31 |
| TATTATTATTTTTTATGTACTAACGACAAAAATATT [XGTACX_site252] | 8.48 ± 0.4 |
| AAAGGTATATATGTGTGTACATATATATATATATAT [XGTACX_site5629] | 9.955 ± 0.0071 |
| GCATAAATCAAACACACACACATATATATATATATA [CACACA_site2422] | 10.3 ± 0.15 |
| TTAAATAGCTGTAATTGTACAAATAAATACATAAAT [XGTACX_site3097] | 8.82 ± 0.38 |
| TGATAATAAGCATACACACACACACTAAAAAAAAAA [CACACA_site6478] | 9.94 ± 0.38 |
| AATACAGACAGACACACACACAAAATAAAATACAAA [CACACA_site245] | 9.95 ± 0.38 |
| GATAATTACGGACACACACACACACGCACAACTAAA [CACACA_site7254] | 10.215 ± 0.0071 |
| TATGAACACAGACACACACACAAAAAAAAAAAAAAA [CACACA_site7037] | 9.18 ± 0.56 |
| TATGTGCCAAAACACACACACATATATATATATATA [CACACA_site469] | 10.2 ± 0.2 |
| AAAAAAAAAAGAAACACACACATATATATATAGAAT [CACACA_site1777] | 9.44 ± 0.39 |
| GTAATATATACAAAATGTACAAAACAATAACATGAT [XGTACX_site8575] | 9.2 ± 0.52 |
| AATGTACAAATACGTACACACATATATATATATATA [CACACA_site1542] | 10.1 ± 0.18 |
| ATATATATATATGTCTGTACATAAAAAATAATAAAT [XGTACX_site3122] | 8.975 ± 0.064 |
| GATATAAACGTATATGTACATATATATATATATATA [GTGCAC_negctrl_site186] | 10.1 ± 0.38 |
| AAAAAAAACGCACATACACACACACCCATATATATA [CACACA_site9118] | 10.13 ± 0.028 |
| TACATAAATTAAAACACACACACACTAATAAAAAAA [CACACA_site8712] | 9.85 ± 0.18 |
